From PubChem
Hits are enriched below; roughly 3.5% of the tested compounds scored in any of these assays.
MITF inh: blocks human microphthalmia-associated transcription factor | O75030 | AlphaScreen MITF homodimerization, bead proximity signal | inhibition, % at 2.6 µM | 0.91% of 650,000 active | AID 1259374; in the data active = inhibition above about 50%;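 note: 0% = vehicle wells with protein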
Target sequence (O75030 whole entry, looked up): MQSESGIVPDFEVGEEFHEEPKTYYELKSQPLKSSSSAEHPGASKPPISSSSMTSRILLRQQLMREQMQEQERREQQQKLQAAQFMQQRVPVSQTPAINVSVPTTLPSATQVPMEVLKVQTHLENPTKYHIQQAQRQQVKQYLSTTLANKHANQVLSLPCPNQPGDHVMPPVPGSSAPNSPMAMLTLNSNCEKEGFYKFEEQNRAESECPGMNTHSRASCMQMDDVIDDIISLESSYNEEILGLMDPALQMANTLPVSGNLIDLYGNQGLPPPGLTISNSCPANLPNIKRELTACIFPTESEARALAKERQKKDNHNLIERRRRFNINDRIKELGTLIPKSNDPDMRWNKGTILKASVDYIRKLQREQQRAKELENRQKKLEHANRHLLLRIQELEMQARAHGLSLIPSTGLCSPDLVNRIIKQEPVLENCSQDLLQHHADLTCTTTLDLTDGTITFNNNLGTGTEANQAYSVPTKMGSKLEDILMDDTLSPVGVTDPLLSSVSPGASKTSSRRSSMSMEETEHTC
GPR151 activ: activates the human receptor GPR151 | PathHunter beta-arrestin GPR151 cells, luminescence | activation, % at 11.2 µM | 1% of 650,000 active | AID 1508602; in the data active = activation above about 4.9%;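 note: 0% = median of compound wells and 100% = cells with positive control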
TEAD-YAP inh: TEAD-YAP interaction inhibition; HEK-TIYL cells, TEAD-Gal4/YAP UAS-luciferase luminescence; inhibition, % at 9.12 µM; 1.4% of 640,000 active; AID 1259422; in the data active = inhibition above about 32%;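 note: 0% = median of test compound wells and 100% = reference inhibitor wells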
FBW7 act: activators of human E3 ligase FBW7 | Q969H0 | AlphaScreen FBW7–phospho-cyclin E peptide binding, activator screen | normalized activity (activation), % at 26.1 µM | 0.13% of 650,000 active | AID 1259310; in the data active = normalized activity above about 1.9%;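 note: purified mutant Fbw7 with reduced substrate affinity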
GPR151 confirm: human GPR151 activation, confirmation screen; shares compounds with GPR151 activ; GPR151 PathHunter beta-arrestin cells, luminescence, 90 min; % of EA-reagent control over plate median; activation, % at 11.2 µM; 6,700 tested, under 10 active;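 active = mean percent activation across replicates above the confirmation screen cutoff of 4.91%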
GPR119 ag: activates human GPR119 in a GPR151 counter-screen; shares compounds with GPR151 activ; GPR119 PathHunter beta-arrestin cells, luminescence, 90 min; 0 = compound-well median, 100 = enzyme-acceptor control; activation, % at 11.2 µM; 0.3% of 6,700 active;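 active = mean percent activation in the counterscreen above 29.09%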;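 note: counterscreen on off-target GPR119 to flag nonselective hits from the GPR151 activator screen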
Numbers without * were called inactive; / = no result given; ! = not confirmed by another sample.

SMILES | MITF inh | GPR151 activ | TEAD-YAP inh | FBW7 act | GPR151 confirm | GPR119 ag
O=C(/C=C/c1ccco1)OCC(=O)N1CCCC1 | 17 | 3 | 3 | 0 | / | /
COc1ccc(-n2cnc3cc(C(=O)NC4CCCCC4C)ccc32)cc1 (centres undefined) | -5 | 1 | 21 | 0 | / | /
c1ccc(Oc2cccc(Oc3cccc(Oc4cccc(Oc5ccccc5)c4)c3)c2)cc1 | -4 | 1 | -6 | 0 | / | /
O=C(c1ccc2c(c1)OCO2)N1CCOc2ccc(C(O)c3ccncc3)cc2C1 (centres undefined) | 19 | 1 | 4 | 0 | / | /
O=C(CSc1nnnn1-c1ccccc1)Nc1ccc(OC(F)(F)F)cc1 | 12 | 7.7* | 6 | 0 | 0 | 5
CCOc1ccc(Cl)cc1CNc1nnnn1C | -17 | -1 | -3 | 0 | / | /
CCC(C)(C)NC(=O)CN(C(=O)c1snc(C(N)=O)c1N)c1ccc(OC)cc1 | -8 | -1 | 0 | 0 | / | /
COc1ccccc1NC(=O)c1c(OC)cccc1OC | -8 | -1 | 15 | 0 | / | /
CCSC1=C(C#N)C(c2ccc(O)cc2)CC(=O)N1 (centres undefined) | -1 | 6.2* | -4 | 0 | 0 | 1
CCCCCCc1cnc(-c2ccc(Br)cc2)nc1 | 8 | -2 | -8 | 0 | / | /
CSCCNCc1c(C(=O)N2CCCCC2)nc2c(C)cccn12 | 5 | 9.0* | -1 | 0 | 0 | 3
O=C(NCc1nc2ccccc2[nH]1)c1cccc(-c2ccccc2)n1 | -3 | 7.1* | 8 | 0 | 1 | -3
O=C(Nc1nc(-c2ccc(I)cc2)cs1)c1ccc(Cl)s1 | 0 | 5.5* | 0 | 0 | 2 | 19
CC(C)C(=O)N=C1SC2CS(=O)(=O)CC2N1c1cccc(C(F)(F)F)c1 (centres undefined) | -6 | 7.5* | 5 | 0 | 1 | -12
Cc1cccc(OCC(=O)NCc2cccnc2)c1 | -3 | 2 | 4 | 0 | / | /
COc1ccccc1OCCCOc1ccc(C)cc1OC | 2 | -1 | -37 | 0 | / | /
COc1ccc(CCNc2ccnc(Nc3ccc(N4CCOCC4)cc3)n2)cc1 | 10 | 8.3* | 78* | 0 | 3 | 60*
COc1ccc(CCc2nnc(CCC(=O)N3CC[C@@H]4CCCC[C@H]4C3)o2)cc1 | 20 | -1 | -76 | 0 | / | /
O=C(CN1CCN(CC(=O)Nc2ccc(Cl)c(C(F)(F)F)c2)CC1)Nc1ccc(F)cc1 | 17 | -1 | 12 | 0 | / | /
O=c1[nH]c(N2CCCC2)nc2c1CCN(Cc1cccc3nccnc13)C2 | 12 | -1 | 4 | 0 | / | /
COc1ccc(-c2noc(N(C)CC(=O)N3CCN(c4ccccc4OC)CC3)n2)cc1 | 2 | 6.5* | -6 | 0 | 0 | -21
CN(C)c1cccc(Nc2nccn3c(-c4cccs4)cnc23)c1 | 11 | 0 | 2 | 0 | / | /
Cn1cccc1C1CCCN1CC(=O)NC(=O)NCc1ccccc1 (centres undefined) | 1 | 0 | -1 | 0 | / | /
Cn1c(COc2ccc(Cl)cc2)nnc1SCC(=O)NCC(F)(F)F | 3 | 5.1* | 0 | 0 | 2 | 4
CCCc1ccc(C(=O)Oc2ccc(-c3ccc(CCC)cn3)cc2)cc1 | 12 | -1 | 23 | 0 | / | /
SMILES | MITF inh | GPR151 activ | TEAD-YAP inh | FBW7 act | GPR151 confirm | GPR119 ag
CCN(CC)CCCN(C)C(=O)Cc1nc(-c2ccc(OC)cc2)no1 | 4 | 5.0* | -5 | 0 | 0 | 0
COc1ccc(OC)c(CNC2CCCCCC2)c1 | 28 | 2 | 11 | 0 | / | /
COC(=O)CN(c1ccc(Cl)cc1Cl)S(C)(=O)=O | 6 | 7.3* | 5 | 0 | -1 | -11
CC(C)CN(C(=O)c1ccccc1Cl)c1nnc(-c2ccncc2)s1 | 12 | 6.3* | -6 | -1 | 0 | -2
COc1ccc(S(=O)(=O)N2CCC(N3CCCCC3)CC2)cc1OC | -8 | 6.3* | -2 | 0 | -1 | -14
CCOC(=O)C1=C(C)NC2=C(C(=O)CC(C)(C)C2)C1c1ccc(OC)c(OC)c1OC (centres undefined) | 1 | 12*! | -14 | 0 | 0 | 5
COC(=O)c1ccc(NC(=O)CSc2nnc3[nH]c(=O)ccn23)cc1 | 2 | 6.3* | 14 | 0 | -1 | -1
O=C1OC(c2ccco2)=N/C1=C\c1ccccc1Cl | -1 | 1 | 2 | 0 | / | /
O=C(CN1C(=O)c2ccccc2C1=O)Nn1c(-c2cccc(Cl)c2)nc2ccccc2c1=O | 19 | 6.7* | -10 | 1 | 0 | 13
CCCCN(/C=N/S(=O)(=O)c1ccccc1)CCCC | 48 | 11* | 3 | 0 | 0 | 2
CS(=O)(=O)N1N=C(c2ccc3nccnc3c2)CC1c1ccccc1 (centres undefined) | 5 | 5.0* | -13 | 0 | -1 | -13
O=S(=O)(Nc1ccccc1F)c1cccc(S(=O)(=O)c2ccccc2)c1 | 11 | 5.3* | 3 | 0 | 0 | 5
c1ccc(CNc2cc(Nc3ccncc3)ncn2)cc1 | -5 | 5.4* | -1 | 0 | 0 | 1
Cc1ccc(NC(=O)CN(c2ccc3c(c2)OCO3)S(C)(=O)=O)cc1Cl | 9 | 5.1* | -7 | 0 | 0 | 11
S=c1[nH]c2ccccc2n2c(=S)[nH]nc12 | 20 | -1 | -12 | 0 | / | /
Cc1ccc(C(C)C)c(OCC(O)CN2CCOCC2)c1 (centres undefined) | -14 | 0 | 5 | 0 | / | /
COc1cccc(CN(C(=O)/C=C/c2ccc(Cl)cc2)C2CCS(=O)(=O)C2)c1 (centres undefined) | 9 | 6.9* | 4 | 0 | 1 | 3
OCCCNc1cc(-c2cccc(C(F)(F)F)c2)nc(-c2cccnc2)n1 | 6 | 2 | 12 | 0 | / | /
CC1CCN(c2nc(Cl)nc(N3CCC(C)CC3)n2)CC1 | 21 | 2 | -1 | 1 | / | /
C[n+]1ccccc1/C=C/c1ccc([N+](=O)[O-])cc1 | 2 | 6.6* | -11 | 0 | 0 | 1
COC(=O)CN1C(=O)S/C(=C/c2ccco2)C1=O | 20 | 7.0* | 2 | 0 | 2 | -13
